Most compounds without a hit are left out; they make up all but 6.3% or so of the library.
MPTP block: inhibitors of mitochondrial permeability transition pore | isolated mouse mitochondria, Ca2+ swelling absorbance, 30 min | inhibition, % at 10 µM | 360,000 compounds, 1.4% hits;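 active = inhibition of 50% or more, scaled per plate between neutral and stimulator controls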;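 also: 0% = DMSO wells given calcium and 100% = 1 mM EGTA wells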
Mdm2 MdmX PPI: human Mdm2/MdmX binding inhibition; O15151+Q00987; SaOS-2 split-luciferase Mdm2/MdmX complementation, luminescence; inhibition, % at 8 µM; 330,000 compounds, 3% hits; AID 485346;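 active = inhibition of at least 50% at 8 µM in the primary screen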
Target sequence (O15151 whole entry, looked up): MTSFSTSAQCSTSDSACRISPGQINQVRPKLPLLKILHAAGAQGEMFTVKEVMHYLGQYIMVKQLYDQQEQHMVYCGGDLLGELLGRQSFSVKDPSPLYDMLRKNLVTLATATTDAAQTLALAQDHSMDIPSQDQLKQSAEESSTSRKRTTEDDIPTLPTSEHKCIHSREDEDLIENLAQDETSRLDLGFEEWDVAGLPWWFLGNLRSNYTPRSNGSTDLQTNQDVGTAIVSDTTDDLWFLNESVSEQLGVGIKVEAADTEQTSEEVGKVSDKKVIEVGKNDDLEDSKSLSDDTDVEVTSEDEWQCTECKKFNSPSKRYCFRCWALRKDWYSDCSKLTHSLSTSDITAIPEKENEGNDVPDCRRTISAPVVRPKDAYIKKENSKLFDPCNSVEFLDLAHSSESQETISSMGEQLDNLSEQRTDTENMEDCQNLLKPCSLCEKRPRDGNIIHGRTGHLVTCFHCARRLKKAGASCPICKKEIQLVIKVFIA
Target sequence (Q00987 whole entry, looked up): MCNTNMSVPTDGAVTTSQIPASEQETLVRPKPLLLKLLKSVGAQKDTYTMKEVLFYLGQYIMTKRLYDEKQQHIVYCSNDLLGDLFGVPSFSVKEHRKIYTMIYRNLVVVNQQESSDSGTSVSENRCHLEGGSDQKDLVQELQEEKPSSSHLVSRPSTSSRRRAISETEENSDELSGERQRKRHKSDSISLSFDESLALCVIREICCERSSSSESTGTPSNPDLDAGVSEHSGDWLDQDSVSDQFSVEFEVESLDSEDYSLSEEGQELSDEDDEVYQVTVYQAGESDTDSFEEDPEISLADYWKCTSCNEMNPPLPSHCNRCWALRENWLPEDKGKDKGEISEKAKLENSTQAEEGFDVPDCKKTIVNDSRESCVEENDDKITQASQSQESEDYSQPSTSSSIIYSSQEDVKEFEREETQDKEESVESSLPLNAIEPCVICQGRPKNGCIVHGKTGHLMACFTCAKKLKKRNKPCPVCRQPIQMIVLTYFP
tim10-1 inh: growth inhibitors of tim10-1 mutant yeast | 330,000 compounds, 2.2% hits | inhibition, % at 20 µM | AID 463190 | S. cerevisiae tim10-1 ts strain growth, BacTiter-Glo, 24 h;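 active = inhibition of at least 40%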;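 also: mutant grown at 25 °C; 0% = DMSO wells with yeast and 100% = wells holding no yeast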
tim23-1 inh: tim23-1 yeast growth inhibition. 330,000 compounds, 1.3% hits. S. cerevisiae tim23-1 growth, BacTiter-Glo luminescence, 24 h. AID 463212. inhibition, % at 20 µM;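 active = growth inhibition of the mutant yeast at or above 50%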;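 also: temperature-sensitive mutant grown at 25 °C; plate controls were DMSO-treated mutant yeast for no effect and medium wells lacking yeast for full effect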
TIM10 inh: inhibits growth of TIM10 yeast strain; inhibition, % at 10 µM; S. cerevisiae TIM10 strain growth, BacTiter-Glo luminescence, 24 h; 330,000 compounds, 1.4% hits; AID 463195;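 active = inhibition of 40% or more at the single tested concentration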;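 also: wild-type TIM10 isogenic control strain grown at permissive 25 °C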
tim10-1 conf: tim10-1 yeast growth inhibition, confirmed. shares compounds with tim10-1 inh. S. cerevisiae tim10-1 ts strain growth, BacTiter-Glo, 24 h. inhibition, % at 20 µM. 7,400 compounds, 56% hits;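 active = inhibition of yeast growth at or above a set limit in either of two repeat tests at 20 µM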;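 also: tim10-1 mutant grown at permissive 25 °C to find synthetic lethal compounds; 0% = DMSO yeast wells and 100% = medium wells without yeast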
An asterisk follows results filed as active; nt = no result shown.

SMILES | MPTP block | Mdm2 MdmX PPI | tim10-1 inh | tim23-1 inh | TIM10 inh | tim10-1 conf
N/C(=N\OC(=O)c1ccccc1)C(Cc1ccccc1)C(=O)NOC(=O)c1ccccc1 (stereo unspecified) | 2.0 | nt | nt | nt | nt | nt
O=C(O)c1ccc(/C=C2/SC(=S)N(Cc3ccccc3)C2=O)cc1 | 1.6 | nt | nt | nt | nt | nt
Cc1ccc(F)cc1NC(=S)NCCc1ccccc1 | 15.8 | 13.2 | 44.7* | -0.9 | 21.3 | 23.7
CCOc1ccc(NC(=O)C(CC(=O)O)Cc2ccccc2)cc1 (stereo unspecified) | -0.7 | -3.4 | -0.8 | -5.6 | 2.0 | nt
CC(C)(C)OC(=O)N1CCC(CC2CC(c3ccccc3)=NO2)(C(=O)NCc2ccccc2)CC1 (stereo unspecified) | -1.2 | -51.9 | 26.2 | 18.8 | 2.7 | nt
COC(=O)c1c(NC(=O)c2ccccc2)sc2c1CC(C)(C)OC2 | 2.3 | -9.3 | 18.1 | 7.2 | 4.8 | nt
Cc1cccc(NC(=S)/N=C(\N)Nc2nc(C)c3ccccc3n2)c1 | 32.9 | 20.1 | 44.1* | 35.3 | 32.8 | 27.1
O=C(Nc1ccccc1)c1cc(C2CCCCN2C(=O)c2cccs2)on1 (stereo unspecified) | 0.6 | nt | nt | nt | nt | nt
O=c1c2[nH]c3ccc(F)cc3c2nc2n1CCS2 | -1.1 | -20.9 | 45.6* | 19.4 | 25.6 | 40.5*
Oc1ccc(C[C@H]2CNCCN2CCc2cccc(F)c2)cc1 | 0.2 | 20.3 | -5.6 | -8.9 | 3.9 | nt
S=C(N/N=C/c1cccc2ccccc12)Nc1cccc(Cl)c1 | 5.7 | -4.9 | 43.1* | 27.0 | -2.4 | 36.9*
COc1ccc(C(=O)CN(C(=O)c2ccc(Cl)cc2)N2C(=O)C3CCCCC3C2=O)cc1 (stereo unspecified) | 4.9 | 0.9 | 47.1* | 35.1 | 26.2 | 24.2
CC(=O)C1CCC2C3C=CC4=CC(=O)CCC4(C)C3CCC12C (stereo unspecified) | -1.9 | nt | nt | nt | nt | nt
COc1cc(-c2cc(=O)c3c(O)c(OC)c(OC)cc3o2)cc(OC)c1O | 1.1 | 47.9 | 42.1* | 33.8 | 23.1 | 17.5
COc1ccc(NC(=O)C2CCCCN2S(=O)(=O)c2ccc(F)cc2)c(OC)c1 (stereo unspecified) | 0.8 | 12.4 | 43.8* | 31.4 | 33.7 | 28.6
Cc1cc(C(F)(F)F)n2nc(-c3sccc3-n3cccc3)cc2n1 | -0.6 | -3.0 | 10.7 | 4.7 | 0.1 | nt
CC1=CC(C)(C)Nc2ccc(OC(=O)c3cccnc3)cc21 | -1.0 | 21.7 | 40.4* | 32.7 | 13.2 | 24.6
CCOc1ccc(S(=O)(=O)N2CCOCC2)cc1NC(=O)CCN1C(=O)NC2(CCCC2)C1=O | 0.5 | nt | nt | nt | nt | nt
Cc1sc(NC(=O)C2C3CCC(O3)C2C(=O)O)nc1-c1ccc(CC(C)C)cc1 (stereo unspecified) | 2.5 | -19.7 | 41.2* | 27.1 | 19.1 | 12.9
C[C@@H]1CN([C@@H](C)CO)S(=O)(=O)c2ccc(Br)cc2O[C@H]1CN(C)C(=O)C1CCOCC1 | -1.1 | nt | nt | nt | nt | nt
CCCNC(=O)OC1CC2CC1[C@H]1CCCCN1C2=O (stereo partly specified) | 0.6 | nt | nt | nt | nt | nt
Cc1nnc(N/N=C/c2cccc(OCc3ccc(Cl)c(Cl)c3)c2)n1N | -1.1 | -4.7 | 43.0* | 40.7 | 23.8 | 36.4*
CCC1CCCCN1Cc1cc(OC)c(O)c([N+](=O)[O-])c1 (stereo unspecified) | nt | 16.1 | 43.2* | -0.9 | 3.7 | 13.6
CN(C)S(=O)(=O)c1cccc(NC(=O)CCCC2CCCCC2)c1 | 4.6 | -14.4 | 40.6* | 27.0 | 17.4 | 24.8
O=C(C=Cc1cccs1)c1cccs1 | -0.3 | nt | nt | nt | nt | nt
SMILES | MPTP block | Mdm2 MdmX PPI | tim10-1 inh | tim23-1 inh | TIM10 inh | tim10-1 conf
COc1ccc2c(c1)/C(=N/OC(=O)c1cccs1)CCC2 | 1.4 | -20.2 | 52.2* | 34.2 | 19.2 | 41.0*
CCOP(=O)(NC12CC3CC(CC(C3)C1)C2)NC12CC3CC(CC(C3)C1)C2 | 0.3 | 18.0 | 40.3* | 24.8 | 25.5 | 28.5
CC1=C(C(=O)N(C)C)CC(CC(=O)NCc2cccs2)C(=O)N1CCC1=CCCCC1 (stereo unspecified) | 0.4 | nt | nt | nt | nt | nt
COc1ccc(C(C)(O)c2nc(-c3ccc(OC)nc3)cs2)cc1 (stereo unspecified) | 0.7 | nt | nt | nt | nt | nt
COc1ccc(NC(=O)Cn2nnc(C(=O)NCc3ccccc3)c2N)cc1Cl | -0.8 | 26.3 | -15.5 | -6.7 | -46.0 | nt
C=C(C)C1CC=C(C)/C(=N/NC(=O)CNc2ccc(OCC)cc2)C1 (stereo unspecified) | 2.8 | 13.0 | 42.3* | 28.3 | 4.1 | 29.9
Cc1cc(C(F)(F)F)n2nc(-c3cnn(C)c3C(F)(F)F)c(Br)c2n1 | 0.2 | 6.5 | 40.8* | 43.2 | 23.3 | 30.1
c1ccc(-c2ccccc2-c2nc(-c3cccnc3)no2)cc1 | -0.5 | 19.4 | 44.8* | -3.0 | 1.1 | 12.7
O=C(CN1CCCC(O)C1)N1c2ccccc2Sc2ccc(C(F)(F)F)cc21 (stereo unspecified) | -0.5 | -17.4 | 13.5 | 21.0 | 13.9 | nt
COc1ccc(/C=C/C(=O)c2ccc(O)cc2)cc1 | 1.1 | -62.8 | 32.4 | 36.6 | 16.5 | nt
COc1cccc(/C=N/NC(=O)CNC(=O)c2ccc3c(c2)OCCO3)c1O | 0.1 | 20.3 | 17.7 | 10.2 | 15.5 | nt
O=C(Nc1ccc2c(c1)OCCO2)C(c1ccccc1)n1c(=O)c(-c2cc3ccccc3[nH]2)nc2ccccc21 (stereo unspecified) | 3.6 | nt | nt | nt | nt | nt
CC(=O)Nc1ccc(NS(=O)(=O)c2ccc(-c3cnc(C4CC4)o3)cc2)cc1 | -2.5 | 42.7 | 12.3 | 12.1 | -1.1 | nt
CCOc1ccccc1NC(C)C(=O)Nc1cc(C(F)(F)F)ccc1N1CCOCC1 (stereo unspecified) | 1.0 | 22.8 | 40.3* | 45.4 | 33.4 | 24.6
Cc1cccc2c1N(CCOc1ccc(C(C)(C)C)cc1)C(=O)C2=O | -2.0 | 7.4 | 46.1* | 42.9 | 27.6 | 33.0*
COc1cccc(CNC(=O)[C@@H]2CCCN2C(=O)[C@H]2CCCCN2C(=O)c2c(F)cccc2F)c1 | 0.4 | nt | nt | nt | nt | nt
COc1cc2c(cc1OC)CN(C(=O)c1ccc(-c3ccccc3)cc1)CC2 | -1.5 | 17.4 | 49.3* | 44.0 | 23.7 | 37.9*
COC(=O)C(C(=O)OC)c1ccccc1NS(=O)(=O)c1c(C)cc(C)cc1C | -0.9 | nt | nt | nt | nt | nt
C=C(C)CNC(=S)N=Nc1c(O)[nH]c2ccc([N+](=O)[O-])cc12 | 6.0 | 39.7 | 41.6* | 27.3 | 20.1 | 18.7
CN(C(=S)Nc1ccc(Oc2ccccc2)cc1)C1CCCCC1 | 46.3 | 8.1 | 40.3* | 21.4 | 27.3 | 19.1
O=C1NN=C2CCCCCCC12 (stereo unspecified) | -0.6 | nt | nt | nt | nt | nt
C=CCc1cccc(CNc2nc3ccccc3n2C(C)C)c1O | 15.4 | 28.7 | 42.8* | 26.9 | 37.4 | 33.8*
COc1ccc(OC)c(N=c2ssnc2Cl)c1 | -0.2 | -2.8 | 46.9* | 24.7 | 12.2 | 31.7*
COc1ccc(-c2sc3cc(OC)c(OC)cc3c2C#CC2(O)CCCCC2)cc1 | 1.2 | 33.9 | 24.5 | 33.9 | 6.6 | nt
O=C1CCCCC1Nc1ccc(Br)cc1 (stereo unspecified) | 0.2 | nt | nt | nt | nt | nt
Cc1ccc(S(=O)(=O)N2CCN(C(=O)c3c(C)nn(-c4ccccc4)c3Cl)CC2)cc1 | 0.4 | -5.2 | 11.0 | 31.2 | 25.7 | nt

Assay outcomes as filed in PubChem.
